Source: PubChem BioAssay
The entries come from a sample that favours hits as a whole.
GIRK2 act: activators of NPY4-receptor-primed GIRK2 channels, summary, cell-based, HEK293, thallium flux | G protein-activated inward rectifier potassium channel 2 (Homo sapiens), P48051 | HEK293 GIRK2/NPY4 cells, thallium flux fluorescence | activation (% efficacy), % for hits at 37.5 µM | 34,000 tested, under 10 active;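 active = primary screen hit, no activity in plain HEK293 cells, and in GIRK2-only cells above 5% efficacy rising with concentration; inactive = the rest, including fluorescent compounds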;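 note: efficacy is normalized control-subtracted fluorescence 15 s after thallium addition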
Target sequence (P48051 whole entry, looked up): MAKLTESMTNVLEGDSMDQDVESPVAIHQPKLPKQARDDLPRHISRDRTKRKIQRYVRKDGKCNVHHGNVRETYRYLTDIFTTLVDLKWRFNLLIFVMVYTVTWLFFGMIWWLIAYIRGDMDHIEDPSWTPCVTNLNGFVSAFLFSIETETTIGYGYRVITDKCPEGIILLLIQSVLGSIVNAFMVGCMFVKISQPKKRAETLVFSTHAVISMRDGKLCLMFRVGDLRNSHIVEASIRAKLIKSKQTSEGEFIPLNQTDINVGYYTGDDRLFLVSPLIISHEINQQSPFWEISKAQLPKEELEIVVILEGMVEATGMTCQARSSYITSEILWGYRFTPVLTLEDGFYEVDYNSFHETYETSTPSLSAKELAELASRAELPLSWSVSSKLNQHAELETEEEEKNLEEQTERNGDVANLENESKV
GluA2 TARP mod: modulators of GluA2-stargazin AMPA receptor complexes, primary screen, cell-based, membrane potential dye; HEK293 GluA2+stargazin, membrane potential dye (FDSS), glutamate EC50; hits were called plate by plate, in both directions; calls only at 30 µM; 3.5% of 40,000 active; Voltage-dependent calcium channel gamma-2 subunit (Mus musculus) + Glutamate receptor 2 …;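 active = any of four per-well response measures lying three or more SD from its plate-wide compound average, in either direction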
Starred values were filed as active, the others as inactive; i = inactive; . = not tested or not shown; + = active, no number.

SMILES	GIRK2 act	GluA2 TARP mod
COCC(=O)NNC(=O)c1cccn(Cc2ccc(Cl)c(Cl)c2)c1=O	i	i
COc1ccc(C(=O)Nc2ccc3c(c2)CCC(=O)N3CCC(C)C)cc1OC	.	i
COC(=O)c1ccc(NC(=O)c2cc(-c3cccs3)nn2C)cc1	i	i
O=C(Nc1ccc(F)c(Cl)c1)N1CCC2(CC1)NC(=O)N(CCc1ccccc1)C2=O	i	+
COc1ccc(C(=O)Nc2nnc(-c3ccc(OC)c(OC)c3)o2)cc1OC	i	+
COc1ccccc1-c1c(C)nn2c(N3CCN(Cc4ccccc4)CC3)cc(C)nc12	i	i
CCOc1cc(/C=C/c2ccc3cccc(O)c3n2)ccc1OC	.	+
O=S(=O)(c1ccc(F)cc1F)N1CCN(Cc2nc(-c3ccco3)cs2)CC1	i	i
COc1cccc(-c2nnc3ccc(OCCNC(=O)Cn4cnc5ccccc54)nn23)c1	i	i
O=C(NCCCN1CCCC1=O)C(=O)Nc1ccc2c(c1)OCO2	i	i
Cc1ccc(NS(=O)(=O)c2ccccc2F)cc1N1CCCC1=O	i	i
CSc1ccccc1NC(=O)c1ccc(=O)n(Cc2cc(C)ccc2C)c1	i	+
COc1ccc(CCNC(=O)COc2ccc(C(C)C)c(C)c2)cc1OC	i	+
CCOc1ccc(C(=O)Nc2cccc(-c3cnc4n3CCC4)c2)cc1	i	+
CC(=O)N1CCc2ccc(NC(=O)c3ccno3)cc21	i	+
COc1cn(CC(=O)Nc2c(C)cc(C)cc2C)c(CSc2nc(C)cs2)cc1=O	i	i
O=C(NCC1CCN(C(=O)c2cc3ccccc3o2)CC1)c1cc(Cl)ccc1Cl	i	i
COc1ccccc1-c1c(C)oc2cc(OCC=C(C)C)ccc2c1=O	.	+
COc1ccc(OCC(=O)NCCc2ccc(OC)c(OC)c2)cc1	i	i
CCCCCNC(=O)CCCOc1ccc(C)cc1C	i	+
Cn1c(=O)c2cc(C(=O)NCCCN3CCOCC3)sc2n(C)c1=O	i	+
Cc1nnc2ccc(N3CCN(S(=O)(=O)c4ccccc4C(F)(F)F)CC3)nn12	i	i
CCN1CCN(S(=O)(=O)CCNC(=O)c2cc(=O)c3ccccc3o2)CC1	i	i
C=CCNC(=O)C(=O)Nc1ccc(F)c(Cl)c1	i	i
COc1cccc(C(CNC(=O)c2cccc([N+](=O)[O-])c2C)N2CCOCC2)c1 (stereo not given)	i	+
SMILES	GIRK2 act	GluA2 TARP mod
CCOC(=O)N1CCN(C(=O)c2nn(-c3ccc(F)cc3)cc2OCC)CC1	i	i
COCCn1c(N)c(S(=O)(=O)c2cccc(Cl)c2)c2nc3ccccc3nc21	i	+
CC(=O)Nc1ccc(S(=O)(=O)NCC2CCN(Cc3ccco3)CC2)cc1	i	i
Cc1nc(C)c(C(=O)N2CCN(c3ccc4nnc(-c5ccco5)n4n3)CC2)s1	i	i
Cc1c(C)n2c3c(=O)n(CC(N)=O)c(=O)n(C)c3nc2n1CCCn1ccnc1	i	+
C=CCN1C(=O)CC(Nc2ccc(F)cc2)C1=O (stereo not given)	i	.
Cc1ccc(NC(=O)c2cc(-c3cccs3)nc3c2c(C)nn3C2CCS(=O)(=O)C2)cc1 (stereo not given)	i	+
Cc1cccc(C(=O)NCCOc2ccc(-c3ccco3)nn2)c1	i	i
COc1ccccc1CNC(=O)C1CCN(c2ccc(-c3ccc(F)cc3)nn2)CC1	i	i
CCc1ccc(CNC(=O)Cc2nnc(Nc3ccccc3C)s2)cc1	i	.
CSc1nc2ccc(NC(=O)C3CCCN(S(C)(=O)=O)C3)cc2s1 (stereo not given)	i	i
COc1coc(C(=O)Nc2ccc(F)c(F)c2)cc1=O	i	+
CCOc1ccc(-n2nnnc2SC(C)C(=O)Nc2cccc(C(C)=O)c2)cc1 (stereo not given)	.	+
COc1nn(C)cc1C(=O)NCc1n[nH]c(=O)c2ccccc12	i	+
COc1cccc(CNC(=O)c2csc(NS(=O)(=O)c3cccs3)n2)c1	i	i
CCN(CC)CCNC(=O)C(=O)Nc1ccc([N+](=O)[O-])cc1	.	i
COc1ccc(S(=O)(=O)/N=C2/C=C(Nc3ccc(C)cc3)C(=O)c3ccccc32)cc1	.	+
O=C(Nc1cc(-c2ccccc2)nn1CCO)c1ccsc1	i	i
COc1ccc(OC)c(-c2ccc(=O)n(CC(=O)Nc3cc(C)ns3)n2)c1	.	i
CN(C)C(CNC(=O)Nc1ccccc1)c1ccco1 (stereo not given)	.	i
CC(=O)N1CCc2c(sc(NC(=O)c3ccn(C)n3)c2-c2nc3ccccc3s2)C1	.	i
CC12CCC(C(=O)Nc3ccccc3-n3cccc3)(CC1=O)C2(C)C (stereo not given)	.	+
CCCCN1CC(c2nc3ccccc3n2Cc2ccccc2)CC1=O (stereo not given)	.	i
N#C/C(=C\c1cccnc1)c1nc2ccccc2s1	.	+
COC(=O)Nc1ccc(S(=O)(=O)N2CCCC(C(=O)Nc3cccc(C(F)(F)F)c3)C2)cc1 (stereo not given)	.	i
SMILES	GIRK2 act	GluA2 TARP mod
CCOC(=O)c1sc2cccc(F)c2c1S(=O)(=O)Nc1ccc(OC)c(Cl)c1	.	i
Cc1cc(NC(=O)C(=O)NCC(c2cccn2C)N(C)C)no1 (stereo not given)	i	i
COc1ccc(S(=O)(=O)Nc2ccccc2C(=O)Nc2ccc(OC)cc2[N+](=O)[O-])cc1	i	i
CCC(=O)Nc1ccc(I)cc1C	i	i
O=C(c1ccc(Cl)s1)N1CCN(C(=O)c2cnn3ccccc23)CC1	i	i
O=S(=O)(NCC1COC2(CCCCC2)O1)c1cc(F)ccc1F (stereo not given)	i	+
Cc1cccc(CN(c2ccc3c(c2)OCO3)S(=O)(=O)c2ccc3nncn3c2)c1	i	+
COc1ccc(-c2nnc(NC(=O)CCc3ccccc3)o2)cc1OC	i	i
O=C(NCC(c1ccsc1)N1CCCCCC1)c1c(F)cccc1Cl (stereo not given)	i	+
CC1CC(=O)Nc2c1c(NC(=O)c1ccc(=O)n(C)n1)nn2C (stereo not given)	i	i
COc1ccccc1-c1nnc(NC(=O)c2ccc(C(C)=O)cc2)o1	.	i
COc1ccc(OC)c(-c2ccc(=O)n(Cc3cccc([N+](=O)[O-])c3)n2)c1	i	+
Cc1nccn1-c1cc(N2CCN(C(=O)C(C)Oc3ccccc3)CC2)ncn1 (stereo not given)	i	i
CC(C)C(=O)N1CCCc2ccc(NC(=O)NC3CCCCC3)cc21	i	.
CCOC(=O)c1cc(CC)sc1NC(=O)C1CC(=O)NN1C (stereo not given)	.	i
